Experimental data: PubChem BioAssay (NCI)
This is part of a sample that, as a whole, favours compounds with a hit. Of some 83,000 tested, about 20% had one in any assay.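 Compound tested at a single concentration for 48 hours in 96-well plates; a percent growth value below 10 was scored as active.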 The source made the active and inactive calls.

What follows are molecules tested on HCT-15 colon (assay: NCI-60 one-dose screen, 48 h (100 = growth as untreated, 0 = no growth, -100 = all killed)). Settings: 10 µM unless noted.
`CCN(CC)CCNc1ccc(C)c2sc3cc(C)ccc3c(=O)c12` was tested, and the growth was 21.2% (inactive). For `CCOC(=O)c1sc2ccc(NCc3nc[nH]c3C)cc2c1NC(=O)c1cc(OC)c(OC)c(OC)c1`, the growth was 92.7% (inactive). For `O=C(NCc1cccnc1)c1cc(-c2csc3c(=O)cc(N4CCOCC4)oc23)cc2c1OCCO2`, the growth was 66.5% (inactive). For `COc1ccc(/C=C(\C#N)n2nnc3ccccc32)cc1`, the growth was 8.56% (active). In the case of `COc1ccc(C(=O)/C=C/C23c4ccccc4C(c4ccccc42)C2C(=O)NC(=O)C23)cc1` (stereo not given), the growth is reported as 91.3% (inactive). With `CCN(CC)CCOc1ccc(/C(=C(\C)c2ccc(OC)c(F)c2)c2ccc(Cl)cc2)cc1` the growth was 7.79% (active). For `O=C1CSC(c2ccccc2O)N1c1nnc(Cn2cnnc2)o1` (stereo not given), the growth was 66.2% (inactive). In the case of `O=C1CSC(c2ccc(O)cc2)N1c1nnc(Cn2cnnc2)o1` (stereo not given), the growth is reported as 110% (inactive). `O=C(NCOC(O)C(Cl)(Cl)Cl)NCOC(O)C(Cl)(Cl)Cl` (stereo not given) was tested, and the growth was 95.8% (inactive). `CCOC(=O)c1c(C)[nH]c(C(=O)CCC(=O)OC)c1C` was tested, and the growth was 92.4% (inactive). With `O=C1CC(c2ccc3c(c2)OCO3)Nc2cc3c(cc21)OCO3` (stereo not given) the growth was 14% (inactive). `O=C1/C(=C/c2ccccc2[N+](=O)[O-])COc2ccc(O)c(O)c21` was tested, and the growth was -11.8% (active). For `Cc1nc(-c2ccccc2)cc2c(O)c(C(=O)N/N=C/c3ccc(N(C)C)cc3)[nH]c(=O)c12`, the growth was 83.1% (inactive). In the case of `N#Cc1c(N)n2c(nc1=Nc1ccc(Cl)cc1)sc1cc(Cl)ccc12`, the growth is reported as 96.2% (inactive). For `COc1cc(NC(=O)c2cccc(-c3cc(=O)c4c(O)c(OC)c(OC)cc4o3)c2)cc(OC)c1OC`, the growth was 59.9% (inactive).
